The results in this text go back to PubChem BioAssay.

Calls of active or inactive are those of the source.

In test [1] the test system is PRMT1 (protein arginine N-methyltransferase 1). Description: PRMT1 binders on small-molecule microarrays, primary screen, biochemical, small-molecule microarray, 635 nm fluorescence (AID 1088).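 Further: binding of Prmt1 protein to compounds spotted on small-molecule microarray slides.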 As to conditions: small-molecule microarray binding, higher = more signal.
Test [2] in a line: yeast growth modulation, basal conditions, primary screen, YJM789 clinical isolate, OD600, 24 h (AID 1089).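 Further: growth of clinical yeast isolate S. cerevisiae YJM 789 seeded 1000 cells per well; test concentration not given here.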 To be noted: S. cerevisiae YJM789 growth, higher = more signal, called active from +8 up or from −8 down.
A short description of test [3]: fission yeast growth modulation, primary screen, strain 972, OD600, 24 h, no modulator (AID 1090).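 Further: basal condition with compound alone and no growth modifier present; test concentration not given here.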 To be noted: S. pombe 972 growth, higher = more signal, called active from +8 up or from −8 down.
Test [4] can be described thus: S. cerevisiae growth modulation with rapamycin, primary screen, strain BY4716, OD600, 96 h (AID 1091). Further: test concentration not given here. To be noted: higher = more signal, called active from +8 up or from −8 down.
In test [5] the target is Torsin-1A-interacting protein 2 (Homo sapiens) (UniProt Q8NFQ8). Nature of the test: LULL1 binders on small-molecule microarray, primary screen, cell lysate, human LULL1 lysate, 635/667 nm fluorescence (AID 1092).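 Further: probe is lysate of COS7 cells overexpressing human LULL1; score merges per-feature 667 nm fluorescence with signal-to-noise.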 To be noted: hLULL1 lysate binding, 635 nm fluorescence, higher = more signal.
Sequence of Torsin-1A-interacting protein 2 (Homo sapiens) (Q8NFQ8 whole entry, looked up): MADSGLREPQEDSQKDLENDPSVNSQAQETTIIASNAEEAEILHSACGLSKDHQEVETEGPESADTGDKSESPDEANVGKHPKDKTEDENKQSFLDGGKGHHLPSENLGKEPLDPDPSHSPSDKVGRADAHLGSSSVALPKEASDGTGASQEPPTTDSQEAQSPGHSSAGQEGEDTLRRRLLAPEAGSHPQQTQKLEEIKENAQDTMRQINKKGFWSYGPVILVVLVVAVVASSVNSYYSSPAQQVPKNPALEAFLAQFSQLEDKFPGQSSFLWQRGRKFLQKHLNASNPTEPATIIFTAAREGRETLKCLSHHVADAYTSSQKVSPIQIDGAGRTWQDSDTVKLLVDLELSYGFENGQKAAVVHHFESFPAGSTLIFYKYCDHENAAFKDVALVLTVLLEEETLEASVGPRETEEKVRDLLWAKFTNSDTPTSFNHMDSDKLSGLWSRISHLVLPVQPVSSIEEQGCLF
Test [6] can be described thus: E. coli growth modulation, two-sided OD650, primary screen, E. coli filamentation project, strain DRC41, 24 h (AID 1093).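 Further: MC1000 strain lacking acrAB efflux and sulA so SOS filamentation is blocked; test concentration not given here.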 To be noted: OD650, 24 h, higher = more signal, called active from +8 up or from −8 down.
The nature of test [7]: small-molecule microarray binders of probe aLefty2, primary screen, biochemical, biotinylated probe, 635/667 nm fluorescence (AID 1094).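 Further: score merges spot fluorescence near 667 nm with spot signal-to-noise ratio.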 To be noted: higher = more signal.
Test [8] concerns Noggin (protein binding on small-molecule microarray). Description: Noggin binders on small-molecule microarray, primary screen, biochemical, 635/667 nm fluorescence (AID 1095).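 Further: score merges 667 nm feature fluorescence with signal to noise over triplicate slides.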 As to conditions: 635 nm fluorescence, higher = more signal.
The target of test [9] is Neurogenic locus notch homolog protein 3 (Homo sapiens) (UniProt Q9UM47). Description: NOTCH3 binders on small-molecule microarray, primary screen, biochemical, 635/667 nm fluorescence (AID 1096). As to conditions: NOTCH3 binding, 635 nm fluorescence, higher = more signal.
Sequence of Neurogenic locus notch homolog protein 3 (Homo sapiens) (Q9UM47 whole entry, looked up): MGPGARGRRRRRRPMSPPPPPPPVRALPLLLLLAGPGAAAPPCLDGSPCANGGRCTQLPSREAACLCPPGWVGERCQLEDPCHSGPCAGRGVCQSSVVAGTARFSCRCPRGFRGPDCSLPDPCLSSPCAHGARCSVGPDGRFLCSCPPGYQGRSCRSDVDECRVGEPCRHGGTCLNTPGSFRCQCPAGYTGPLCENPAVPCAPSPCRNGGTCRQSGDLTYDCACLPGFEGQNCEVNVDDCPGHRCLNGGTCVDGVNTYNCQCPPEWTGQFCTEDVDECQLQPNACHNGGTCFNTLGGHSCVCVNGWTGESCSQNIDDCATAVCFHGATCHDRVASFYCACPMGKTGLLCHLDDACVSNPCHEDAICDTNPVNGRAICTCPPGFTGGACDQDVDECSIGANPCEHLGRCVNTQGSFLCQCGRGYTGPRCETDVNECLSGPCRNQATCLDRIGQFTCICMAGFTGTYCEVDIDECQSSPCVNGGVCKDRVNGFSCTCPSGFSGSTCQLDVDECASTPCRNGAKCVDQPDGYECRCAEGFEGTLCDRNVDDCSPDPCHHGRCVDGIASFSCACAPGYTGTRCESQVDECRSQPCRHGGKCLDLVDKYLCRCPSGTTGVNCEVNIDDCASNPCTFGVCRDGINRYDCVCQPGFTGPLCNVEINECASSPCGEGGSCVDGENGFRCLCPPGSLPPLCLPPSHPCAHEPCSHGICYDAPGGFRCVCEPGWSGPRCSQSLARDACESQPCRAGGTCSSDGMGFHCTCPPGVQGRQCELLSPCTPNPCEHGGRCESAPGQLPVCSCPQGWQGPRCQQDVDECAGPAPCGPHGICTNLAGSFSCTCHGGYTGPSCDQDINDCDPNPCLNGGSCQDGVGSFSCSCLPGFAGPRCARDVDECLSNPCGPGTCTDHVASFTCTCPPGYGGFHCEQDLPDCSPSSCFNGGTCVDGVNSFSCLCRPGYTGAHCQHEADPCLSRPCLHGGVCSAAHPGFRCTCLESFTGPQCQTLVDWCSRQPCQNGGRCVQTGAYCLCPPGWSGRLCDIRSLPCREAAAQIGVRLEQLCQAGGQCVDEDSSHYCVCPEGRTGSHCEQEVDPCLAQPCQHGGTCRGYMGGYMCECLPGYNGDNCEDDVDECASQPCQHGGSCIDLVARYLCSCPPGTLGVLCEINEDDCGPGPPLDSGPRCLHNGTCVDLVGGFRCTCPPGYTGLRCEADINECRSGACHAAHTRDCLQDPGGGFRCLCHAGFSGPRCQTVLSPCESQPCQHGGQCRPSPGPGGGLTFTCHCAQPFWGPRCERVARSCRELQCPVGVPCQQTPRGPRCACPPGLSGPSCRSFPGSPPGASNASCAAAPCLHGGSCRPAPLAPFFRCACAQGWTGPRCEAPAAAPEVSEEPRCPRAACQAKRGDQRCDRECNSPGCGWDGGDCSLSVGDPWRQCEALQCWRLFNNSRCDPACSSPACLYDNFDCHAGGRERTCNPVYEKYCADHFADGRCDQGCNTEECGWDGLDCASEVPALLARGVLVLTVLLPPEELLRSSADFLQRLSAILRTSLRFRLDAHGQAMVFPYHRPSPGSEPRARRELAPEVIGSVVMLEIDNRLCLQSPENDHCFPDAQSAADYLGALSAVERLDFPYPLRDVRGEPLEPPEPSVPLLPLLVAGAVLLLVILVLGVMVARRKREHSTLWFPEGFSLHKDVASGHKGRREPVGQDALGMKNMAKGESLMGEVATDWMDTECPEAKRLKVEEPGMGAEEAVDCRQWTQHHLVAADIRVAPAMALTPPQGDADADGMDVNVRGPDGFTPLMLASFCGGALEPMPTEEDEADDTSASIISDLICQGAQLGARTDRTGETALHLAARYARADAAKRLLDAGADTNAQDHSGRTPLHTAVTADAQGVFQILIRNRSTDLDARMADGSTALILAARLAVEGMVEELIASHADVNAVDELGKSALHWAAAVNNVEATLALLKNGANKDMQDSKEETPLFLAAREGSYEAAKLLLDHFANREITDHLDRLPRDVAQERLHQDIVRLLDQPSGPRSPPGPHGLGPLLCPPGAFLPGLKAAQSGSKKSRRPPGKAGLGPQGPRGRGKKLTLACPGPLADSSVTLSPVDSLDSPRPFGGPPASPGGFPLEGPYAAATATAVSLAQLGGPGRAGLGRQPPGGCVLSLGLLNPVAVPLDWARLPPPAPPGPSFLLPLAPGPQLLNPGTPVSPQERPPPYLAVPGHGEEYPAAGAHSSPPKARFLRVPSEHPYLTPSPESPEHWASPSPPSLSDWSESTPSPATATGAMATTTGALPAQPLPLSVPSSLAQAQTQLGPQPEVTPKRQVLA
A short description of test [10]: small-molecule microarray binders of probe aEGFR, primary screen, biochemical, biotinylated probe, 635/667 nm fluorescence (AID 1097).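 Further: probe is a biotinylated anti-EGFR antibody binding compounds printed on slides; score combines fluorescence near 667 nm and signal to noise of each spot.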 To be noted: higher = more signal.
Test [11] deals with Plasmodium falciparum Sir2 (PF13_0152, Sir2A). Description: pfSir2 binders on small-molecule microarrays, primary screen, biochemical, small-molecule microarray, 635 nm fluorescence (AID 1098).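 Further: score merges spot fluorescence intensity with its signal-to-noise ratio.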 As to conditions: small-molecule microarray binding, fluorescence 635 nm; higher = more signal.
Test [12] can be described thus: small-molecule microarray binders of probe aDKK1, primary screen, biochemical, biotinylated probe, 635/667 nm fluorescence (AID 1099).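 Further: score merges 667nm spot fluorescence with signal to noise across triplicate slides; reference of the scale not given here.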 As to conditions: higher = more signal.
Test [13] can be described thus: small-molecule microarray binders of probe aCHRDL2, primary screen, biochemical, biotinylated probe, 635/667 nm fluorescence (AID 1100). To be noted: higher = more signal.
Test [14] in a line: splicing luciferase reporter signal modulators, primary screen, spliceosome inhibition project, cell-based, HEK293, splice +/- reporter (AID 1101).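 Further: HEK293 cells carrying a splicing-competent luciferase reporter gene; test concentration not given here.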 As to conditions: luminescence, 24 h, higher = more signal, called active from +8 up or from −8 down.
The target in test [15] is Fibroblast growth factor 10 (Homo sapiens) (UniProt O15520). Description: FGF10 binders on small-molecule microarrays, primary screen, biochemical, small-molecule microarray, 635 nm fluorescence (AID 1102). As to conditions: FGF10 binding, fluorescence 635 nm, higher = more signal.
Sequence of Fibroblast growth factor 10 (Homo sapiens) (O15520 whole entry, looked up): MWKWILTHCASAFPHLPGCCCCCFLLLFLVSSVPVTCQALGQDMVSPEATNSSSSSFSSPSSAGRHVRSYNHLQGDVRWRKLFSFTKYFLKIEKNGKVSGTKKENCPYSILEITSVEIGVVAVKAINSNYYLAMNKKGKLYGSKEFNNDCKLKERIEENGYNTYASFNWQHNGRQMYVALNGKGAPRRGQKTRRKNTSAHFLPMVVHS
Test [16] concerns glycogen synthase kinase-3 (GSK3A per assay name; protocol says GSK3B). Description: GSK3 binders on small-molecule microarrays, primary screen, biochemical, small-molecule microarray, 635 nm fluorescence, GSK3A (AID 1103). Further: the record names both GSK3A and GSK3B. As to conditions: small-molecule microarray binding, fluorescence 635 nm; higher = more signal.
Test [17] deals with Epidermal growth factor receptor (Homo sapiens) (UniProt P00533). Nature of the test: EGFR binders on small-molecule microarrays, primary screen, biochemical, small-molecule microarray, 635 nm fluorescence (AID 1104).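 Further: score merges 667 nm emission intensity with spot signal to noise over triplicate slides.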 To be noted: EGFR binding, higher = more signal.
Sequence of Epidermal growth factor receptor (Homo sapiens) (P00533 whole entry, looked up): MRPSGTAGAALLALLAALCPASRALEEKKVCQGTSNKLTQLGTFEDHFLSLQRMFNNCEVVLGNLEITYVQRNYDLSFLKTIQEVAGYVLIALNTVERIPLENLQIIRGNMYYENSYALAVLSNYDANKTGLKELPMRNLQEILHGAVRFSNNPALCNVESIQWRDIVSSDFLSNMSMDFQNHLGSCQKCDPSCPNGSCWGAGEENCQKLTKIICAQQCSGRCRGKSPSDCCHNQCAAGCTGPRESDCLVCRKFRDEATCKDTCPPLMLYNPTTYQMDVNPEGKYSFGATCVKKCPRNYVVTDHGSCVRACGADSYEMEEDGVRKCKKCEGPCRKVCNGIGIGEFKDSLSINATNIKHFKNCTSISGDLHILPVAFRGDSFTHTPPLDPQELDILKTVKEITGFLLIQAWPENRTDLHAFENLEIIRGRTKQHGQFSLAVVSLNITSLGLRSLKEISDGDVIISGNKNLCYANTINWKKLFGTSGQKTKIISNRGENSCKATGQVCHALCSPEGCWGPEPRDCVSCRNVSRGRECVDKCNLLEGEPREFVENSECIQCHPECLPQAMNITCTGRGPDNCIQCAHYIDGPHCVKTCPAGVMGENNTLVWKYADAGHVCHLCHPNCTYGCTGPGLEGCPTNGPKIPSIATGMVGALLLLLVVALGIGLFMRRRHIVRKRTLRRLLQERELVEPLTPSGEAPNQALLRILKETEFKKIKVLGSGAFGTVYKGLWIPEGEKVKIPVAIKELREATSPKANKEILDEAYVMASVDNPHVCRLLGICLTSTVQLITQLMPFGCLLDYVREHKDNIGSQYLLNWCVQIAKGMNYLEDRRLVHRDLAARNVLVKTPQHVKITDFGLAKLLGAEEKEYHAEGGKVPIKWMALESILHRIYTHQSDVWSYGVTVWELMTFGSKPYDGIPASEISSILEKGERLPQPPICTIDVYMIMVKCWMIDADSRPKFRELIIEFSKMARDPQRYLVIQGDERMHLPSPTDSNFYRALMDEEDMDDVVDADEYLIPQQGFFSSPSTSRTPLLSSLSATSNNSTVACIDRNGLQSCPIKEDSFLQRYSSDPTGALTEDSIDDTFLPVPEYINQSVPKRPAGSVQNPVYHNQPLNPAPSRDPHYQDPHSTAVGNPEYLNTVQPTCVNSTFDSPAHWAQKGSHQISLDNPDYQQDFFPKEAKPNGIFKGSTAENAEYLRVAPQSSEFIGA
Test [18] has as its target Follistatin-related protein 3 (Homo sapiens) (UniProt O95633). Nature of the test: FSTL3 binders on small-molecule microarrays, primary screen, biochemical, small-molecule microarray, 635 nm fluorescence (AID 1105).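 Further: score merges emission near 667 nm and signal to noise per printed spot across three slides.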 As to conditions: FSTL3 binding, higher = more signal.
Test [19] addresses Dickkopf-related protein 1 (Homo sapiens) (UniProt O94907). Description: DKK1 binders on small-molecule microarrays, primary screen, biochemical, small-molecule microarray, 635 nm fluorescence scan (AID 1106).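 Further: score merges emission near 667 nm with signal to noise over three replicate slides.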 To be noted: DKK1 binding, higher = more signal.
The test system of test [20] is Inhibin beta A chain (activin A). Description: INHBA (activin A) binders on microarrays, primary screen, biochemical, small-molecule microarray, 635 nm fluorescence scan (AID 1107).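 Further: mouse activin A protein probed at 4.33 µg/mL on printed slides; score merges bound-protein fluorescence near 667 nm with spot signal-to-noise.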 To be noted: small-molecule microarray binding, higher = more signal.

Sequence of Dickkopf-related protein 1 (Homo sapiens) (O94907 whole entry, looked up): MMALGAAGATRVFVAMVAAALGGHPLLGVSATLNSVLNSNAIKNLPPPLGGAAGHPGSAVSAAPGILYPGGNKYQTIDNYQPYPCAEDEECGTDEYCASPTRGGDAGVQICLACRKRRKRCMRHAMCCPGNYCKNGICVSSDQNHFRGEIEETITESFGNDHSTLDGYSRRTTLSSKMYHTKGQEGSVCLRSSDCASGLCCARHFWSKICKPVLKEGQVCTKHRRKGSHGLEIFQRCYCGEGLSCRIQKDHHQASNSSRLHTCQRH
Sequence of Follistatin-related protein 3 (Homo sapiens) (O95633 whole entry, looked up): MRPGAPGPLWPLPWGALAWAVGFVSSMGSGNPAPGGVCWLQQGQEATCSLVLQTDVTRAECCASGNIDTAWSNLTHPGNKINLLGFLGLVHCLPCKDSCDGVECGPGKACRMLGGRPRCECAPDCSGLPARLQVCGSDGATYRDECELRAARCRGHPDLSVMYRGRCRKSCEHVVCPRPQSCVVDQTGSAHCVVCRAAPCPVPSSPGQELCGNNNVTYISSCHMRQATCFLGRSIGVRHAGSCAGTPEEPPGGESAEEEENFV

As to `CS(=O)(=O)CCOC(=O)C1=CC(c2ccc(CO)cc2)=CC(c2cccs2)N(Cc2cccc(OC(F)(F)F)c2)C=C1C(=O)OCCS(C)(=O)=O` (stereo not given), the composite z-score in test [1] was 1.34; in test [5] it was 3.12; in [7], -0.0833; in test [8], 0.333; in test [9], 0.856; in test [10], -0.0688. Also, the composite z-score in [11] was 0.472; in test [12], 0.15; in [13], 0.211; in test [15] it was 1.02; in [16], 0.88; in test [17] it was 0.084. Besides, the values for the composite z-score in test [18], in [19] and in test [20] were 0.919, 0.353 and 1.33, respectively. The z-score was -0.246 (inactive) in [2]; -3.38 (inactive) in test [3]; 2.41 (inactive) in test [4]; -0.575 (inactive) in test [6]; -0.164 (inactive) in [14].

Take `Cc1ccc(S[C@]2(C(=O)NCC(C)C)CC(=O)N(Cc3ccccc3)[C@@H]2c2ccc(CO)cc2)cc1`: the composite z-score was 0.744 in [1]; 1.86 in [5]; 0.189 in test [7]; -0.779 in test [8]; -0.331 in test [9]; -0.236 in test [10]. Besides, the composite z-score in test [11] is 0.959; in test [12] it was -0.0941; in test [13], 1.09; in [15] it was -0.514; in test [16], -0.919; in test [17] it was -1.14. Also, the composite z-score was -0.979 in [18], -1.06 in [19] and -0.417 in test [20]. The z-score is -1.14 (inactive) in test [2]; -1.14 (inactive) in [3]; -0.256 (inactive) in [4]; -0.579 (inactive) in [6]; 0.00364 (inactive) in test [14].

For the compound `O=C1[C@H]2C=C(Br)[C@H](C[C@@H]2OCCOCCO)[C@@]12CO2`, the composite z-score is -0.223 in [1]; 0.0385 in test [5]; -0.111 in [7]; 0.595 in test [8]; 0.235 in test [9]; 0.0974 in [10]. Moreover, the composite z-score was 0.146 in test [11]; -0.119 in [12]; -0.115 in [13]; 0.527 in test [15]; 0.144 in [16]; 0.475 in test [17]. The composite z-score worked out at 0.118 in [18], 0.18 in test [19] and 1.02 in test [20]. Also, the z-score is 0.85 (inactive) in [2]; 0.397 (inactive) in [3]; 1.19 (inactive) in test [4]; -0.922 (inactive) in test [6]; 0.651 (inactive) in test [14].

Take `C=CCOC(=O)[C@@H]1[C@H]2C(=O)O[C@H](c3ccccc3)[C@H](c3ccccc3)N2[C@H](c2ccc(OCCOC(=O)[C@H]3C[C@H]4C(=O)N[C@@H](Cc5ccccc5)C(=O)N4[C@H]3c3ccc(O)cc3)cc2)[C@@]12C(=O)Nc1ccc(I)cc12`: the composite z-score in test [1] is 1.54; in test [5] it was 1.83; in [7], -0.0879; in test [8] it was 0.906; in test [9], 1.09; in test [10], 0.128. Moreover, the composite z-score in test [11] turned out to be 1.54; in test [12] it was 0.232; in test [13], 0.163; in test [15], 1.22; in [16], 1.33; in [17], 0.906. The composite z-score in [18] is 1.29; in test [19], 1.26; in [20] it was -0.418. Besides, the z-score is 2.61 (inactive) in test [2]; -1.76 (inactive) in test [3]; 0.88 (inactive) in test [4]; -1.96 (inactive) in test [6]; 0.00712 (inactive) in test [14].

With `COC(=O)[C@@]1(Cc2ccc(OC)cc2)[C@H]2c3cc(C(=O)N4CCCC4)n(C[C@H](O)CO)c3C[C@H]2CN1C(=O)c1ccccc1`, the composite z-score in [1] was -0.448; in test [5], 2.4; in [7], 0.0069; in [8], -0.533; in test [9], 0.355; in test [10] it was -0.175. Further, the composite z-score in test [11] is 1.06; in [12], 0.642; in [13] it was 0.913; in [15], 0.974; in [16] it was -0.681; in [17] it was -0.352. Further, the composite z-score is -0.519 in [18], -0.385 in [19] and 0.903 in test [20]. The z-score in [2] was 0.659 (inactive); in test [3], 1.13 (inactive); in test [4] it was 0.454 (inactive); in test [6] it was -0.0765 (inactive); in test [14] it was 1.19 (inactive).
